# This is a sample that favours compounds with a hit; in the whole collection about 3.1% have one here.
# Statin myotox sup – protects C2C12 myotubes from simvastatin toxicity; ATP luminescence, 48 h; scaled: DMSO 0, geranylgeraniol control 100; rescue of ATP level, % at 7.49 µM; actives 0.78% (n = 330,000); AID 602340;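 active = mean ATP rescue above about 67%, or every replicate alone reaching that limit, limit read from the data, passing the limit was not always enough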;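 also: myotubes were challenged with 10 µM simvastatin during compound exposure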
# EWS-Fli block – EWS/Fli transcriptional activity inhibition; A673 NR0B1-luciferase reporter, viability-normalised; inhibition, % at 12.6 µM; actives 0.67% (n = 350,000);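 active = mean inhibition of at least 50% after viability correction, with every replicate also passing that limit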;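 also: firefly luciferase signal divided by Alamar Blue viability fluorescence both relative to DMSO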
# Env fusion inh – blocks HIV Env-driven cell-cell fusion. inhibition, % at 12.3 µM. actives 1.1% (n = 360,000). HeLa-JRFL Env/CEM21 cell fusion, luciferase. AID 651610;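 active = mean replicate inhibition score of at least 50 and every replicate individually at or above 50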;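 also: 0% = plate neutral controls and 100% = maraviroc near 300 nM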
# GSIS activator – primary screen for activators of insulin secretion dependent on glucose, INS-1E cells, GLuc reporter luminescence; INS-1E GLuc reporter insulin secretion, 2-3 h; activation, % at 16.6 µM; actives 0.61% (n = 370,000); AID 743287;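 active = lowest replicate activation of at least 40%, so every replicate reaches that level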;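 also: 0% = median of neutral control wells and 100% = median of IBMX positive control wells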
# miR-122 sensor – inhibitors of miR-122 in Huh7 cells; Huh7 miR-122 Renilla luciferase sensor, 48 h; neutral wells = 0, positive control = 100; activation (reporter increase), % at 12.5 µM; actives 0.3% (n = 340,000);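 active = mean replicate activation score at least 90 and every replicate individually at or above 90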;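 also: higher luciferase means less miR-122 activity so hits act as miR-122 inhibitors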
# PAX8 reporter – lowers PAX8-driven luciferase in RMG-I cells | inhibition, % at 12.6 µM | RMG-I TPO-luciferase reporter, SteadyGlo, 24 h | actives 1.2% (n = 360,000) | AID 652154;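 active = mean replicate inhibition at least 60% with every replicate also reaching 60%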;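 also: luciferase light reporting Pax8 driven TPO promoter activity; plate controls were median of neutral control wells for no effect and mitoxantrone controls for full effect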
# Numbers without * were called inactive; ? = inconclusive; . = no result given; + = active, no number; [ ] = dose if it differs, or a comment.
SMILES,Statin myotox sup,EWS-Fli block,Env fusion inh,GSIS activator,miR-122 sensor,PAX8 reporter
CCC(=O)N(C)C[C@H]1Oc2ncc(C#CCc3ccccc3)cc2C(=O)N([C@H](C)CO)C[C@@H]1C,1,-1,8[16.7 µM],-14,6[16.7 µM],.
C[C@H]1CN([C@@H](C)CO)C(=O)c2ccccc2-c2ccccc2CO[C@@H]1CN(C)C(=O)NC1CCCCC1,-15,-11,35[16.7 µM],3,.,-3
CCCCC#Cc1ccc2c(c1)COc1c3ccccc3nn1-2,-16,-98,-90,.,-13,-67
CCc1nc(N2CCCCC2C(=O)O)c2oc3ccccc3c2n1 (configuration not stated),17,11,-11,-8,-4,2
O=C1N/C(=N\S(=O)(=O)Cc2ccccc2)S/C1=C/c1cccc([N+](=O)[O-])c1,11,-4,3,-44,19,-6
CCNC(=O)C1(C)CCN(C(=O)c2ccccc2F)C1 (configuration not stated),-37,2,-10,0,-2,96*
C[C@@H]1CN([C@H](C)CO)C(=O)c2cc(NC(=O)CCCCCC(=O)Nc3ccccc3N)ccc2O[C@H]1CN(C)S(C)(=O)=O,.,-5,-99[16.7 µM],10,-6[16.7 µM],.
O=C(C[C@@H]1C=C[C@H](NC(=O)CN2CCOCC2)[C@H](CO)O1)NCCc1ccncc1,.,-5,.,7,.,.
CO[C@@H](CN(C)C(=O)C1CCOCC1)[C@@H](C)CN([C@@H](C)CO)S(=O)(=O)c1ccccc1,2,2,.,2,.,.
CCOc1ccc(C(=O)Nc2cccc(-c3nc4ccccc4[nH]3)c2C)cc1[N+](=O)[O-],.,83*,16,-8,-1,13
C[C@@H]1CN([C@@H](C)CO)C(=O)c2cc(NC(=O)Nc3cccc4ccccc34)ccc2O[C@@H](C)CCCCO[C@H]1CN(C)S(=O)(=O)c1ccc(F)cc1,.,13,.,10,.,12
COc1ccc(NC(=O)Nc2ccc3c(c2)C(=O)N([C@@H](C)CO)C[C@H](C)[C@@H](CN(C)S(=O)(=O)c2ccccc2)O3)cc1,.,6,-13[16.7 µM],-12,-4[16.7 µM],.
C[C@@H]1CCCCO[C@@H](CN(C)C(=O)Nc2cccc3ccccc23)[C@H](C)CN([C@@H](C)CO)C(=O)c2cc(NS(=O)(=O)c3ccc(F)cc3)ccc2O1,.,3,-22[16.7 µM],5,-10[16.7 µM],21
CC1CCCC(NS(=O)(=O)c2ccc3c(c2)OCCO3)C1C (configuration not stated),16,.,.,.,?,.
C[C@H](O)[C@@H]1C(=O)N2CCc3ccc(-c4ccccc4)cc3[C@@H]2C[C@@H]1N(C)C(=O)NC1CCCCC1,-2,5,-5,-38,7,23
COc1cc(Cn2c3ccc(NC(=O)CCc4cccnc4)cc3c(=O)n2C)ccc1F,-3,1,38,6,6,8
C[C@@H]1CCCCO[C@@H](CN(C)Cc2ccc(Cl)c(Cl)c2)[C@H](C)CN([C@@H](C)CO)C(=O)c2cc(NC(=O)Nc3ccc(F)cc3)ccc2O1,.,9,31[16.7 µM],-23,-6[16.7 µM],67*
COc1cccc(C(=O)N2C[C@H]3[C@@H](c4ccccc42)[C@H](CO)N3Cc2ccccc2Cl)c1,1,7,.,-14,7[16.7 µM],23
c1ccc(Cn2nnc3c(N4CCc5ccccc54)ncnc32)cc1,6,.,-127,86*,7,-10
CNC(=O)C[C@H]1CC[C@H]2[C@@H](COc3ccc(NC(=O)c4ccccc4OC)cc3C(=O)N2C)O1,17,3,2[16.7 µM],4,8[16.7 µM],-8
C[C@H]1CN([C@@H](C)CO)C(=O)c2cccc(NC(=O)c3ccncc3)c2O[C@@H]1CN(C)CC1CCCCC1,14,8,26[16.7 µM],5,91*[16.7 µM],12
CCOC(=O)c1c(CS(=O)(=O)c2ccccc2)n(C)c2cc(Br)c(O)cc12,-1,7,31,.,1,13
C[C@@H]1CN([C@@H](C)CO)C(=O)c2cccc(NC(=O)Nc3ccc(C(F)(F)F)cc3)c2O[C@H]1CN(C)Cc1ccc(Cl)c(Cl)c1,.,-3,85*[16.7 µM],44*,0[16.7 µM],.
COc1ccc(S(=O)(=O)Nc2ccc3c(c2)C(=O)N([C@@H](C)CO)C[C@H](C)[C@H](CN(C)C(=O)NC(C)C)OCCCC[C@H](C)O3)cc1,.,-6,93*[16.7 µM],-17,6[16.7 µM],7
CCC[C@@H](CN[C@@H](CNC)[C@H](C)CC)NCC1CCC(C(C)(C)C)CC1 (some centres not stated),.,56*,13,-42,-25,93*
SMILES,Statin myotox sup,EWS-Fli block,Env fusion inh,GSIS activator,miR-122 sensor,PAX8 reporter
CC(C)Cc1nc2oc3c(N4CCN(CCO)CC4)ncnc3c2c2c1CCCC2,7,.,-68,-7,-5,0
COc1ccc(CNC(=O)/C=C/c2cc3c(cc2Br)OCO3)cc1,86*,.,.,.,-2,.
Cc1cccc(NS(=O)(=O)c2cc3c4c(c2)CCC(=O)N4CCC3)c1,-13,9,0,-2,181*,8
C[C@@H]1CN([C@@H](C)CO)C(=O)Cc2cc(NC(=O)CCC(F)(F)F)ccc2O[C@@H]1CN(C)S(=O)(=O)c1ccc(F)cc1,17,-9,15[16.7 µM],0,-10[16.7 µM],4
CCC(=O)N1[C@H](CO)[C@H](c2ccccc2)[C@@H]1CN(CC)C(=O)c1cccc(F)c1,-17,2,.,1,250*[16.7 µM],-28
CCNc1nc(N)nc(Oc2ccc(OCCOc3ccccc3)nn2)n1,.,.,-21,.,151*,.
c1ccc2c(N3CCCCC3)ncnc2c1,.,.,70*,.,1,.
O=C(Nc1ccc(F)cc1)N1C[C@H]2[C@@H](c3ccccc31)[C@@H](CO)N2C(=O)c1ccc(F)cc1,-4,2,.,-1,25[16.7 µM],-3
FC(F)(F)c1cc(CCN2CCNC[C@H]2Cc2cccc3ccccc23)cc(C(F)(F)F)c1,3,24,11,+,.,-6
c1ccc2c(-c3cccc4nccn34)cncc2c1,3,0,55*,1,-1,-4
C[C@@H]1CN([C@@H](C)CO)C(=O)c2c(c3ccccc3n2C)-c2ccccc2CO[C@H]1CN(C)Cc1ccc2c(c1)OCO2,.,10,.,-4,.,-5
COc1c(Cl)cc(Cl)cc1/C=C/C(=O)c1ccc(NC(=O)c2cccs2)cc1,26,.,-33,6,2,81*
CC(NC(=O)C12CC3CC(C)(CC(C)(C3)C1)C2)c1ccncc1 (configuration not stated),32,-8,65*,-1,-1,0
C[C@H](CO)N1C[C@H](C)[C@@H](CN(C)C(=O)Nc2ccc3c(c2)OCO3)Oc2ncc(-c3cncnc3)cc2C1=O,-7,-1,4[16.7 µM],1,0[16.7 µM],.
COC(=O)CN1C(C)=Nc2ccc(C)cc2C1c1ccccc1 (configuration not stated),.,7,17,6,.,-8
COc1ccccc1S(=O)(=O)N1CC[C@@H]2[C@H](CO)Nc3ccc(-c4ccc(C#N)cc4)cc3[C@@H]21,-18,6,.,-4,-3[16.7 µM],17
